Laboratory results from PubChem BioAssay AID1159580 (chemical genetic matrix, 2015).
The campaign covered roughly 5,500 compounds. About 2,000 (36%) were called active. Inconclusive results (about 18%) are left out. Rule as the data show it: active = normalized growth mostly below about 0.91 (no sharp cut-off); inconclusive = no clear call, values can overlap the other calls; inactive = mostly above about 0.92. This is one part of the list.

Experiment: chemical genetic growth profiling, strain panel (AID 1159580);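 also: tested at 20 µM; growth read once vehicle control cultures reached saturation at 30 °C; 1 = growth at the plate median or of vehicle wells; lower values mean less growth of the strain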
Conditions: S. cerevisiae deletion strains, growth OD

Measured: normalized growth

CCCCCCCCCCC[C@@H](C[C@H]1OC(=O)[C@H]1CCCCCC)OC(=O)[C@@H](CC(C)C)NC=O
inactive: locus YAL013W, strain DEP1, active compounds read low 1.05 | locus YAL021C, strain ccr4, active compounds read low 1.01 | locus YAL026C, strain drs2, active compounds read low 1.05 | locus YAL030W, strain snc1, active compounds read low 1.03 | locus YBL061C, strain skt5, active compounds read low 1.02 | locus YBR009C, strain hhf1, active compounds read low 1.04 | locus YBR021W, strain FUR4, active compounds read low 1.05 | locus YBR023C, strain chs3, active compounds read low 0.994 | locus YBR171W, strain sec66, active compounds read low 1.06 | locus YBR229C, strain ROT2, active compounds read low 1.02 | locus YBR231C, strain swc5, active compounds read low 0.965 | locus YBR279W, strain paf1, active compounds read low 1 | locus YCL011C, strain gbp2, active compounds read low 1.05 | locus YCL016C, strain dcc1, active compounds read low 1.01 | locus YCL029C, strain bik1, active compounds read low 1.03 | locus YCL061C, strain MRC1, active compounds read low 1.05 | locus YCL069W, strain vba3, active compounds read low 1.05 | locus YCR088W, strain abp1, active compounds read low 1.02 | locus YDL005C, strain med2, active compounds read low 1.03 | locus YDL035C, strain GPR1, active compounds read low 1.05 | locus YDL040C, strain nat1, active compounds read low 1 | locus YDL074C, strain BRE1, active compounds read low 1.05 | locus YDL101C, strain DUN1, active compounds read low 1.02 | locus YDL134C, strain PPH21, active compounds read low 1.02 | locus YDL185W, strain tfp1, active compounds read low 0.992 | locus YDL192W, strain arf1, active compounds read low 1.03 | locus YDR001C, strain nth1, active compounds read low 1.05 | locus YDR069C, strain doa4, active compounds read low 1.02 | locus YDR101C, strain arx1, active compounds read low 1.03 | locus YDR137W, strain rgp1, active compounds read low 0.978 | locus YDR150W, strain NUM1, active compounds read low 1.06 | locus YDR159W, strain sac3, active compounds read low 1.01 | locus YDR162C, strain NBP2, active compounds read low 1.02 | locus YDR195W, strain ref2 1.02 | locus YDR297W, strain sur2, active compounds read low 1.04 | locus YDR318W, strain mcm21, active compounds read low 1.01 | locus YDR334W, strain swr1, active compounds read low 1.03 | locus YDR335W, strain msn5, active compounds read low 1.05 | locus YDR388W, active compounds read low 1.02 | locus YDR392W, strain spt3, active compounds read low 1.1 | locus YDR502C, strain sam2, active compounds read low 1.03 | locus YEL003W, strain gim4, active compounds read low 1.02 | locus YEL037C, strain rad23, active compounds read low 1.06 | locus YEL061C, strain CIN8 (second series), active compounds read low 1.04 | locus YEL061C, strain CIN8, active compounds read low 1.01 | locus YER015W, strain faa2, active compounds read low 1.02 | locus YER016W, strain bim1, active compounds read low 1.01 | locus YER110C, active compounds read low 1.02 | locus YER111C, strain swi4, active compounds read low 1.06 | locus YER155C, strain BEM2 (second series), active compounds read low 1.07 | locus YER155C, strain BEM2, active compounds read low 1.03 | locus YER167W, strain BCK2, active compounds read low 1.02 | locus YFR010W, strain ubp6, active compounds read low 1.05 | locus YGL078C, strain dbp3, active compounds read low 1.03 | locus YGL086W, strain mad1, active compounds read low 1.01 | locus YGL167C, strain pmr1, active compounds read low 0.994 | locus YGL173C, strain kem1, active compounds read low 1.04 | locus YGL227W, strain vid30, active compounds read low 1.02 | locus YGL240W, strain doc1, active compounds read low 1.06 | locus YGL248W, strain PDE1, active compounds read low 1.03 | locus YGL253W, strain hxk2, active compounds read low 1.04 | locus YGR078C, strain PAC10, active compounds read low 1.05 | locus YGR135W, strain pre9, active compounds read low 1.02 | locus YGR252W, strain gcn5, active compounds read low 1.08 | locus YHR013C, strain ard1, active compounds read low 1.03 | locus YHR027C, strain rpn1, active compounds read low 1.05 | locus YHR030C, strain SLT2, active compounds read low 1.04 | locus YHR079C, strain IRE1 (second series), active compounds read low 1 | locus YHR094C, strain hxt1, active compounds read low 1 | locus YHR129C, strain ARP1, active compounds read low 1.04 | locus YHR142W, strain chs7, active compounds read low 1.04 | locus YHR200W, strain rpn10, active compounds read low 1.03 | locus YIL066C, strain RNR3, active compounds read low 1.03 | locus YIL073C, strain SPO22, active compounds read low 1.06 | locus YIL125W, strain kgd1, active compounds read low 1 | locus YIR030C, strain dcg1, active compounds read low 1.03 | locus YJL092W, strain hpr5, active compounds read low 1.04 | locus YJL095W, strain BCK1 (second series), active compounds read low 1.03 | locus YJL095W, strain BCK1, active compounds read low 1.05 | locus YJL115W, strain asf1, active compounds read low 1.06 | locus YJL129C, strain trk1, active compounds read low 1.04 | locus YJL134W, strain LCB3, active compounds read low 1.02 | locus YJL154C, strain vps35, active compounds read low 1.07 | locus YJL164C, strain tpk1, active compounds read low 1.04 | locus YJL166W, strain qcr8, active compounds read low 1.04 | locus YJL168C, strain set2, active compounds read low 1 | locus YJL187C, strain SWE1 (second series), active compounds read low 1.03 | locus YJL187C, strain SWE1, active compounds read low 1.04
